Compound activity deposited in PubChem BioAssay by Sanford-Burnham Center for Chemical Genomics.
SENP8 block-1: SENP8 protease inhibitors, primary screen, biochemical, luminescence; Sentrin-specific protease 8 (Homo sapiens), Q96LD8; purified SENP8, Z-RLRGG-aminoluciferin cleavage; inhibition, % at 10 µM; hit rate 1.2% among 330,000; AID 2540, 2010; in the data active = inhibition above about 50%
Target sequence (Q96LD8 whole entry, looked up): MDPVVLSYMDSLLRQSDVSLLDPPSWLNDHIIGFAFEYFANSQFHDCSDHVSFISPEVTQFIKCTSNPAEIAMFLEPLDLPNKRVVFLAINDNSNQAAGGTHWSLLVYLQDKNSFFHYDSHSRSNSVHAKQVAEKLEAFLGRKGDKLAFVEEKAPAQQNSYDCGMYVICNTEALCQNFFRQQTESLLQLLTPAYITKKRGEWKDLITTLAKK
SENP6 block: SENP6 protease inhibitors, primary screen, biochemical, luminescence, uHTS; AID 2599, 2010; inhibition, % at 10 µM; Sentrin-specific protease 6 (Homo sapiens), Q9GZR1; Recombinant SENP6 catalytic domain, aminoluciferin luminescence; hit rate 1.8% among 330,000;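 active = inhibition above about 50% at the single tested dose, limit read from the data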
SENP7 inh: SENP7 protease inhibitors, primary screen, biochemical, luminescence, uHTS | recombinant SENP7, Z-RLRGG-aminoluciferin luminescence, 40 min | inhibition, % at 5 µM | hit rate 1.5% among 330,000 | AID 434973, 2010;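 active = inhibition above about 50% at the single test dose, limit read from the data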
Target sequence (Q9BQF6 706-1050 limits assumed): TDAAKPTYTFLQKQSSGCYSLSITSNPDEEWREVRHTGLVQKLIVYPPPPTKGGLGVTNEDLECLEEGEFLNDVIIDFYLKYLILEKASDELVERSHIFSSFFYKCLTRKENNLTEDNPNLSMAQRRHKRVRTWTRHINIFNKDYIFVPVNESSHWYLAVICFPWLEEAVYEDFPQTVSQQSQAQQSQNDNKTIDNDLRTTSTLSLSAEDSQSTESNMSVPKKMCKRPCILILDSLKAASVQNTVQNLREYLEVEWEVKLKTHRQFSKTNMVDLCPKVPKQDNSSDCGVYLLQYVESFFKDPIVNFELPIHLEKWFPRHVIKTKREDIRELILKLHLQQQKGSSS
TRAIL sens C8: viability loss with TRAIL in NB7+C8 cells, primary screen, TRAIL sensitizer project, cell-based, ATPlite luminescence; inhibition (viability loss, TRAIL sensitization), % at 10 µM; hit rate 1% among 360,000;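 active = compounds causing at least 50% loss of cell viability in the single-dose screen, relative to plate controls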
PPC-1+TRAIL kill: compounds killing PPC-1 cancer cells with TRAIL present, primary screen, TRAIL potentiator project, ATPLite luminescence, uHTS; PPC-1 cells + TRAIL, ATPLite viability luminescence; cell killing (% activity), % at 4 µM or 5 µM; hit rate 0.41% among 220,000; AID 1443, 2008;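 active = cell killing above 50% in the first pass at 4 µM, then a duplicate retest at 5 µM averaging 50% or more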
SENP8 block-2: human SENP8 protease inhibitors, primary screen, biochemical, fluorescence, Nedd8 protein substrate, uHTS; Sentrin-specific protease 8 (Homo sapiens), Q96LD8; recombinant SENP8; inhibition, % at 20 µM; hit rate 0.64% among 360,000; AID 602440, 2012; in the data active = inhibition mostly above about 40%, no sharp cut-off; inactive = mostly below about 27%
SENP8 confirm: SENP8 protease inhibitors, retest, confirmation, biochemical, luminescence, single concentration. shares compounds with SENP7 inh. Recombinant SENP8, Z-RLRGG-aminoluciferin luminescence, 60 min. hit rate 40% among 6,200. AID 488912, 2010. inhibition, % at 12.5 µM;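 active = mean inhibition across replicates above about 50%, limit read from the data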
SENP6 conf: SENP6 protease inhibitors, confirmation, biochemical, luminescence, single concentration. recombinant SENP6, Z-RLRGG-aminoluciferin luminescence. hit rate 58% among 6,200. inhibition, % at 12.5 µM. AID 488915, 2010. shares compounds with SENP7 inh
SENP7 confirm: SENP7 protease inhibitors, retest, confirmation, biochemical, luminescence, single concentration; shares compounds with SENP7 inh; recombinant SENP7, Z-RLRGG-aminoluciferin luminescence, 40 min; inhibition, % at 12.5 µM; hit rate 69% among 6,200
Casp3 select: caspase-3 protease inhibitors, confirmation, selectivity assay for SENP inhibitor project, biochemical, single concentration; shares compounds with SENP7 inh; purified caspase-3, Z-DEVD-aminoluciferin luminescence, 60 min; inhibition, % at 12.5 µM; hit rate 60% among 6,200;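 active = mean inhibition above about 50%, limit read from the data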
SENP luc ctr: counter-screen for SENP inhibitors: luminescence interference. shares compounds with SENP7 inh. Pre-incubated SENP8/Z-RLRGG-aminoluciferin, luciferase luminescence interference. inhibition, % at 12.5 µM. hit rate 39% among 6,200. AID 488919;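 active = mean inhibition above about 50% when retested at one dose, limit read from the data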
Large screens that a line does not name were inactive (follow-up assays come after a bar, where shown). The list is not random: actives were taken first. Their share in the collection is about 3%.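 Rule for the calls, unless noted: active = mean inhibition above about 50% in the one-dose retest (limit read from the data); inactive = the rest.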

O=C1OC(O)c2cccc3cccc1c23 (stereo not drawn)	none (no result: SENP8 block-1, SENP6 block, SENP7 inh, PPC-1+TRAIL kill)
O=C(Nc1ccc(S(=O)(=O)Nc2ncccn2)cc1)c1nn(Cc2ccccc2)c(=O)c2ccccc12	SENP8 block-1 66, SENP6 block 85 | SENP8 confirm inactive | SENP6 conf inactive | SENP7 confirm inactive | Casp3 select inactive | SENP luc ctr inactive
O=C(c1ccc(Cl)s1)N1CCc2ccccc21	SENP8 block-1 80.7, SENP6 block 88.8, SENP7 inh 89.2 | SENP8 confirm 54.3 | SENP6 conf 67.6 | SENP7 confirm 81.2 | Casp3 select 79.8 | SENP luc ctr 54.3
N#Cc1c(/N=C/c2ccco2)sc2c1CCCCC2	SENP8 block-1 94, SENP6 block 92, SENP7 inh 96 | SENP8 confirm inactive | SENP6 conf 98 | SENP7 confirm 69 | Casp3 select 75 | SENP luc ctr inactive
O=c1c2cccc3c2c(nn1CN1CCOCC1)-c1ccccc1-3	none
O=C(O)c1ccc(N/N=C/c2cn(Cc3ccccc3F)c3ccccc23)cc1	SENP8 block-1 87.9, SENP6 block 84.3 | SENP8 confirm 96.1 | SENP6 conf 95.3 | SENP7 confirm 98.9 | Casp3 select inactive | SENP luc ctr inactive
c1ccc2[nH]c(-c3ccncc3)nc2c1	none
Cc1ccc(NCc2ccccc2OCc2ccccc2F)cc1	none
O=C1c2ccccc2C(=O)C1c1ccc(Cl)cc1	SENP8 block-1 76.7, SENP6 block 82.0 (no result: PPC-1+TRAIL kill) | SENP8 confirm 89.1 | SENP6 conf 91.9 | SENP7 confirm 99.1 | Casp3 select 88.7 | SENP luc ctr 87.6
Cc1ccc(Cl)cc1NC(=S)N1CCCCCC1	none (no result: PPC-1+TRAIL kill)
Cc1nnsc1S(=O)c1ccc(Cl)c(Cl)c1 (stereo not drawn)	none (no result: PPC-1+TRAIL kill)
Cc1c(C(C)(C)C)sc(=NC(=O)c2ccccc2O)n1C	SENP8 block-1 60, SENP6 block 63, SENP7 inh 72 (no result: PPC-1+TRAIL kill) | SENP8 confirm inactive | SENP6 conf inactive | SENP7 confirm inactive | Casp3 select inactive | SENP luc ctr inactive
O=C(Oc1ccc2ccccc2c1)c1ccccc1	SENP8 block-1 70.8, SENP6 block 83.4 | SENP8 confirm 73.5 | SENP6 conf 86.2 | SENP7 confirm 95.1 | Casp3 select 65.7 | SENP luc ctr 69.6
O=C(Nc1ccccc1Cl)Nc1ccccc1Cl	none
Cc1cc(S(=O)(=O)Nc2ccc(C(=O)NCc3cccnc3)cc2)ccc1F	none (no result: PPC-1+TRAIL kill)
CN(CCC#N)c1ccc(/C=C(\C#N)c2ccccn2)cc1	SENP8 block-1 80, SENP6 block 76, TRAIL sens C8 84 | SENP8 confirm 91 | SENP6 conf 92 | SENP7 confirm 99 | Casp3 select 89 | SENP luc ctr 92
Cc1ccc(NC(=O)c2noc3c2CCc2ccccc2-3)cc1	none
Cc1cc(C)n2c(NCc3ccccc3)c(-c3cc4ccccc4o3)nc2n1	none (no result: SENP8 block-1, SENP6 block, SENP7 inh, PPC-1+TRAIL kill)
Cc1cccc(C(=O)O/N=C/c2ccc(Br)cc2)c1	SENP8 block-1 61, SENP6 block 68, SENP7 inh 62 | SENP8 confirm inactive | SENP6 conf 74 | SENP7 confirm 88 | Casp3 select 61 | SENP luc ctr inactive
CCc1ccc(C2=NN(C(C)=O)C(c3ccco3)C2)cc1 (stereo not drawn)	SENP8 block-1 83, SENP6 block 82, SENP7 inh 81 | SENP8 confirm 92 | SENP6 conf 92 | SENP7 confirm 99 | Casp3 select 90 | SENP luc ctr 92
O=C(COC(=O)c1ccc(S(=O)(=O)N2CCOCC2)cc1)NCc1cccs1	none
Cc1ccc(S(=O)(=O)Nc2cc(C)c(O)c(Sc3n[nH]c(C)n3)c2)cc1	none (no result: PPC-1+TRAIL kill)
CCN(CC)CCNC(=O)c1cccc(NC(=O)C(=O)c2ccccc2NC(C)=O)c1	none
COc1ccc(/C=N/Nc2nc3ccccc3o2)cc1O	SENP8 block-1 63.5, SENP7 inh 72.6 | SENP8 confirm 84.4 | SENP6 conf 84.0 | SENP7 confirm 96.9 | Casp3 select 82.1 | SENP luc ctr 82.2
COc1cc(OC)cc(C(=O)Nc2ccc(-n3cnnn3)c(C)c2)c1	SENP8 block-1 92.2, SENP6 block 93.8 | SENP8 confirm 68.9 | SENP6 conf 91.7 | SENP7 confirm 100.8 | Casp3 select 94.9 | SENP luc ctr 91.7
O=C(CN1CCC(n2nnc3cc(F)ccc32)CC1)NCCc1nc2ccccc2[nH]1	SENP7 inh 52 | SENP8 confirm inactive | SENP6 conf inactive | SENP7 confirm inactive | Casp3 select inactive | SENP luc ctr inactive
CCCCn1c(NC(C)=O)c(C#N)c2nc3ccccc3nc21	SENP6 block 97, SENP7 inh 66 | SENP8 confirm inactive | SENP6 conf inactive | SENP7 confirm inactive | Casp3 select inactive | SENP luc ctr inactive
Cc1ccc(N=Nc2c(N)n(-c3ccccc3)[nH]c2=O)cc1	SENP8 block-1 54.5, SENP6 block 76.3, SENP7 inh 81.6 | SENP8 confirm inactive | SENP6 conf inactive | SENP7 confirm inactive | Casp3 select inactive | SENP luc ctr inactive
CC[C@]1(C(=O)OC)[C@H]2C(=O)N(C)C(=O)[C@H]2[C@H]2CN=C(SC)N21	none (no result: SENP8 block-1, SENP6 block, SENP7 inh, PPC-1+TRAIL kill)
Cc1ccc2[nH]c3c(=O)n(CC(=O)N4CCN(C)CC4)ncc3c2c1	none (no result: PPC-1+TRAIL kill)
CCN(CC)c1ccc(N=Nc2nn(C)c(C)c2[N+](=O)[O-])cc1	SENP8 block-1 54.4, SENP6 block 77.5, SENP7 inh 63.5, TRAIL sens C8 63.1 | SENP8 confirm inactive | SENP6 conf inactive | SENP7 confirm inactive | Casp3 select inactive | SENP luc ctr inactive
Oc1ccc(/C=N/Nc2nccnc2Cl)cc1	SENP8 block-1 97.9, SENP6 block 96.7, SENP7 inh 98.8 | SENP8 confirm 98.5 | SENP6 conf 99.2 | SENP7 confirm 102.4 | Casp3 select 98.2 | SENP luc ctr 97.9
